Calls of active or inactive are those of the source. The calls were made as follows: active = hit-call score of the fitted dose curve at least 0.9, where 1 is the maximum; inactive = score below 0.9.
Tests used:
Conditions in all cases: mRNA level, 48 h; actives raise or lower the signal
[1] = read-out: Heat shock 70 kDa protein 1 (HSPA1A), gene 3303; test: LTEA_HepaRG_HSPA1A: Life Technologies and Expression Analysis (LTEA) Assay for Heat shock 70 kDa protein 1 (HSPA1A) using HepaRG (AID 2283502)
Method in brief: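 Differentiated human HepaRG cells in serum-free induction medium were exposed in duplicate for 48 h to eight concentrations (top 100 uM, half-log steps, 0.5% DMSO). HSPA1A mRNA was quantified by qRT-PCR, normalized to ACTB, GAPDH and POLR2A, and fitted bidirectionally against DMSO.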

[2] = read-out: Hypoxia-inducible factor 1-alpha (Homo sapiens) (UniProt Q16665); test: LTEA_HepaRG_HIF1A: Life Technologies and Expression Analysis (LTEA) Assay for Hypoxia-inducible factor 1 (HIF1A) Trancription factor using HepaRG (AID 2283503)
Method in brief: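 HepaRG, 48 h exposure, 8-pt half-log series from 100 uM, 0.5% DMSO vehicle, duplicates. Readout: HIF1A transcript by qRT-PCR (Fluidigm array), housekeeping-normalised. Bidirectional curve fit vs DMSO baseline.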

[3] = read-out: 3-Hydroxy-3-Methylglutaryl-CoA Synthase 2 (HMGCS2), HMGCS2 (gene 3158); test: LTEA_HepaRG_HMGCS2: Life Technologies and Expression Analysis (LTEA) Assay for 3-Hydroxy-3-Methylglutaryl-CoA Synthase 2 (HMGCS2) using HepaRG (AID 2283504)
Method in brief: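 Human HepaRG cells in serum-free induction medium were exposed in duplicate for 48 h to 8-point half-log series from 100 uM top in 0.5% DMSO. HMGCS2 mRNA measured by TaqMan qRT-PCR, normalised to ACTB, GAPDH, POLR2A; bidirectional fit versus DMSO.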

[4] = read-out: HGF (gene 3082); test: LTEA_HepaRG_HGF: Life Technologies and Expression Analysis (LTEA) Assay for Hepatocyte Growth Facto (HGF) using HepaRG (AID 2283505)
Method in brief: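 Differentiated HepaRG cells in serum-free induction medium exposed 48 h in duplicate, 8 half-log concentrations from 100 uM in 0.5% DMSO. HGF mRNA by qRT-PCR, normalised to ACTB, GAPDH, POLR2A; bidirectional fitting.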

[5] = read-out: Insulin Like Growth Factor 1 (IGF1), IGF1 (gene 3479); test: LTEA_HepaRG_IGF1: Life Technologies and Expression Analysis (LTEA) Assay for Insulin Like Growth Factor 1 (IGF1) using HepaRG (AID 2283506)
Method in brief: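 Differentiated human HepaRG cells were dosed for 48 h in serum-free induction medium with 0.5% DMSO, eight half-log concentrations up to 100 uM, in duplicate. IGF1 mRNA was quantified by qRT-PCR normalized to ACTB, GAPDH, POLR2A; bidirectional fitting versus DMSO.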

[6] = read-out: Intercellular Adhesion Molecule 1 (ICAM1), ICAM1 (gene 3383); test: LTEA_HepaRG_ICAM1: Life Technologies and Expression Analysis (LTEA) Assay for Intercellular Adhesion Molecule 1 (ICAM1) using HepaRG (AID 2283507)
Method in brief: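 Differentiated human HepaRG cells in serum-free induction medium exposed 48 h in duplicate to 8 half-log concentrations (top 100 uM, 0.5% DMSO). ICAM1 mRNA quantified by TaqMan qRT-PCR, normalized to ACTB, GAPDH and POLR2A; bidirectional fitting versus DMSO.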

[7] = read-out: Insulin-like growth factor-binding protein 1 (IGFBP1), IGFBP1 (gene 3484); test: LTEA_HepaRG_IGFBP1: Life Technologies and Expression Analysis (LTEA) Assay for Insulin-like growth factor-binding protein 1 (IGFBP1) using HepaRG (AID 2283508)
Method in brief: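 HepaRG cells, plated 48 h then switched to serum-free induction medium, exposed in duplicate for 48 h to 8-point half-log series from 100 uM in 0.5% DMSO. mRNA measured by qRT-PCR, normalized to ACTB/GAPDH/POLR2A; bidirectional fit versus DMSO.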

[8] = read-out: Interleukin 6 Receptor (IL6R), IL6R (gene 3570); test: LTEA_HepaRG_IL6R: Life Technologies and Expression Analysis (LTEA) Assay for Interleukin 6 Receptor (IL6R) using HepaRG (AID 2283510)
Method in brief: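 Differentiated human HepaRG cells, plated 48 h then switched to serum-free induction medium, were dosed in duplicate for 48 h at eight half-log concentrations up to 100 uM in 0.5% DMSO. IL6R mRNA quantified by qRT-PCR, normalized to ACTB/GAPDH/POLR2A; bidirectional fit versus DMSO.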

[9] = read-out: Potassium channel subfamily K member 1 (KCNK1), KCNK1 (gene 3775); test: LTEA_HepaRG_KCNK1: Life Technologies and Expression Analysis (LTEA) Assay for Potassium channel subfamily K member 1 (KCNK1) using HepaRG (AID 2283511)
Method in brief: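 Gain or loss of KCNK1 mRNA is the read-out, quantified by qRT-PCR against three housekeeping genes after 48 h chemical treatment of human HepaRG liver cells. Concentrations ran from 100 uM downward in half-log steps, vehicle 0.5% DMSO.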

[10] = read-out: Keratin 19 (KRT19), KRT19 (gene 3880); test: LTEA_HepaRG_KRT19: Life Technologies and Expression Analysis (LTEA) Assay for Keratin 19 (KRT19) using HepaRG (AID 2283512)
Method in brief: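 Differentiated HepaRG cells in serum-free induction medium, exposed 48 h in duplicate to 8 half-log concentrations up to 100 uM in 0.5% DMSO. KRT19 mRNA by qRT-PCR, normalized to ACTB, GAPDH, POLR2A; bidirectional fit vs DMSO.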

[11] = read-out: JUN Transcription Factor, JUN (gene 3725); test: LTEA_HepaRG_JUN: Life Technologies and Expression Analysis (LTEA) Assay for JUN Transcription Factor using HepaRG (AID 2283513)
Method in brief: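 Differentiated HepaRG cells were exposed to chemicals for 48 h in serum-free induction medium, 8 concentrations from 100 uM in half-log steps, 0.5% DMSO vehicle, in duplicate. JUN mRNA was quantified by TaqMan qRT-PCR, normalized to ACTB, GAPDH, POLR2A.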

[12] = read-out: Lipase C (LIPC), LIPC (gene 3990); test: LTEA_HepaRG_LIPC: Life Technologies and Expression Analysis (LTEA) Assay for Lipase C (LIPC) using HepaRG (AID 2283514)
Method in brief: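 Read-out is LIPC transcript level by TaqMan qRT-PCR, normalized to three housekeeping genes, after 48 h chemical treatment of human HepaRG liver cells. Curves span eight concentrations topping at 100 uM; activity in either direction scored relative to 0.5% DMSO.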

[13] = read-out: Lipoprotein lipase (LPL), LPL (gene 4023); test: LTEA_HepaRG_LPL: Life Technologies and Expression Analysis (LTEA) Assay for Lipoprotein lipase (LPL) using HepaRG (AID 2283515)
Method in brief: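 Read-out is LPL transcript level by qRT-PCR, normalized to three housekeeping genes and fitted bidirectionally against the DMSO control. Human HepaRG cells received chemicals for 48 h at up to 100 uM.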

[14] = read-out: matrix metalloproteinase-10 (MMP10), MMP10 (gene 4319); test: LTEA_HepaRG_MMP10: Life Technologies and Expression Analysis (LTEA) Assay for matrix metalloproteinase-10 (MMP10) using HepaRG (AID 2283517)
Method in brief: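 Gain or loss of MMP10 mRNA is fitted relative to the 0.5% DMSO vehicle. The human hepatic line HepaRG receives a 48-hour serum-free exposure, in duplicate, with a maximum concentration of 100 uM.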

[15] = read-out: MYC, MYC (gene 4609); test: LTEA_HepaRG_MYC: Life Technologies and Expression Analysis (LTEA) Assay for MYC using HepaRG (AID 2283518)
Method in brief: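 Differentiated HepaRG cells exposed 48 h in serum-free induction medium to 8 concentrations (top 100 uM, half-log steps; 0.5% DMSO), duplicate. MYC mRNA measured by Fluidigm qRT-PCR, normalized to ACTB, GAPDH, POLR2A; bidirectional fit versus DMSO.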

[16] = read-out: matrix metalloproteinase-3 (MMP3), MMP3 (gene 4314); test: LTEA_HepaRG_MMP3: Life Technologies and Expression Analysis (LTEA) Assay for matrix metalloproteinase-3 (MMP3) using HepaRG (AID 2283519)
Method in brief: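 HepaRG, human; 48 h dosing, 8 conc. (max 100 uM, half-log), duplicate, 0.5% DMSO. Readout: MMP3 transcript by Fluidigm TaqMan qRT-PCR, ACTB/GAPDH/POLR2A-normalised. Gain or loss fitted vs DMSO.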

[17] = read-out: Paternally Expressed 10 (PEG10), PEG10 (gene 23089); test: LTEA_HepaRG_PEG10: Life Technologies and Expression Analysis (LTEA) Assay for Paternally Expressed 10 (PEG10) using HepaRG (AID 2283520)
Method in brief: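 Differentiated HepaRG cells, plated 48 h then switched to serum-free induction medium, were exposed in duplicate for 48 h to eight half-log concentrations topping at 100 uM in 0.5% DMSO. PEG10 mRNA was quantified by TaqMan qRT-PCR, normalised to ACTB, GAPDH and POLR2A.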

[18] = read-out: Interleukin 6 (IL6), IL6 (gene 3569); test: LTEA_HepaRG_IL6: Life Technologies and Expression Analysis (LTEA) Assay for Interleukin 6 (IL6) using HepaRG (AID 2283509)
Method in brief: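 HepaRG, ~100,000 cells/well, 48 h pre-culture; serum-free induction medium; cmpd 8-pt half-log from 100 uM, 0.5% DMSO, duplicate, 48 h. Lysis in RLT, TaqMan qRT-PCR; gain or loss vs DMSO.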

[19] = read-out: MicroRNA 122 (MIR122), gene 406906; test: LTEA_HepaRG_MIR122: Life Technologies and Expression Analysis (LTEA) Assay for MicroRNA 122 (MIR122) using HepaRG (AID 2283516); also: the transcript read is the microRNA miR-122
Method in brief: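 Differentiated human HepaRG cells were exposed 48 h in serum-free induction medium to eight half-log concentrations (top 100 uM, 0.5% DMSO). Transcript level was measured by TaqMan qRT-PCR, normalized to ACTB, GAPDH and POLR2A, and fitted bidirectionally versus DMSO.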

[20] = read-out: Nuclear factor NF-kappa-B p105 subunit (Homo sapiens) (UniProt P19838); test: LTEA_HepaRG_NFKB1: Life Technologies and Expression Analysis (LTEA) Assay for Nuclear Factor Kappa B Subunit 1 (NFKB1) using HepaRG (AID 2283521)
Method in brief: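 HepaRG, 48 h exposure; 8-pt half-log series from 100 uM in 0.5% DMSO; duplicates. Readout: NFKB1 mRNA by qRT-PCR (Fluidigm arrays), housekeeping-normalized. Gain/loss fit vs DMSO baseline.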

Measured: AC50

Sequence of Hypoxia-inducible factor 1-alpha (Homo sapiens) (Q16665 whole entry, looked up): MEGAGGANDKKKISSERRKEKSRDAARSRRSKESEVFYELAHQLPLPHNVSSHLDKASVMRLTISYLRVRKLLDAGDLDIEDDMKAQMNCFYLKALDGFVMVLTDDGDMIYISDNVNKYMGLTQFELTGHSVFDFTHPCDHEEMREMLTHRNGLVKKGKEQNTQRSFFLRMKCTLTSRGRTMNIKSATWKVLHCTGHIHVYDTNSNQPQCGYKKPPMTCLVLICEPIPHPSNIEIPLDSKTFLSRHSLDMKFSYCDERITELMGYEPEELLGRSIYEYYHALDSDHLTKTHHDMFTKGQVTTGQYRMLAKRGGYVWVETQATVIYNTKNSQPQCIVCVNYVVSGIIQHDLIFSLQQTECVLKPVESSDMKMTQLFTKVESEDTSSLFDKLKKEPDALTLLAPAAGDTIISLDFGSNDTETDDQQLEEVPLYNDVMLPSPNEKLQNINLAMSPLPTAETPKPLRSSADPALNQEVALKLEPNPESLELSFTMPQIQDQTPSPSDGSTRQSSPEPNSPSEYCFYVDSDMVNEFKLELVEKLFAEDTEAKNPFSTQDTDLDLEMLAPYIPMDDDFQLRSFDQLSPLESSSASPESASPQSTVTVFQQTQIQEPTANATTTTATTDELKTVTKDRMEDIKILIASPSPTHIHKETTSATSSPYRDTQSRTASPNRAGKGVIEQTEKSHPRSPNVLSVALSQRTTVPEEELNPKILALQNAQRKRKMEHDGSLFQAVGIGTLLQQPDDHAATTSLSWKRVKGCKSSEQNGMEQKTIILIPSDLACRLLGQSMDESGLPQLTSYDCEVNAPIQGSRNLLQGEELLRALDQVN
Sequence of Nuclear factor NF-kappa-B p105 subunit (Homo sapiens) (P19838 whole entry, looked up): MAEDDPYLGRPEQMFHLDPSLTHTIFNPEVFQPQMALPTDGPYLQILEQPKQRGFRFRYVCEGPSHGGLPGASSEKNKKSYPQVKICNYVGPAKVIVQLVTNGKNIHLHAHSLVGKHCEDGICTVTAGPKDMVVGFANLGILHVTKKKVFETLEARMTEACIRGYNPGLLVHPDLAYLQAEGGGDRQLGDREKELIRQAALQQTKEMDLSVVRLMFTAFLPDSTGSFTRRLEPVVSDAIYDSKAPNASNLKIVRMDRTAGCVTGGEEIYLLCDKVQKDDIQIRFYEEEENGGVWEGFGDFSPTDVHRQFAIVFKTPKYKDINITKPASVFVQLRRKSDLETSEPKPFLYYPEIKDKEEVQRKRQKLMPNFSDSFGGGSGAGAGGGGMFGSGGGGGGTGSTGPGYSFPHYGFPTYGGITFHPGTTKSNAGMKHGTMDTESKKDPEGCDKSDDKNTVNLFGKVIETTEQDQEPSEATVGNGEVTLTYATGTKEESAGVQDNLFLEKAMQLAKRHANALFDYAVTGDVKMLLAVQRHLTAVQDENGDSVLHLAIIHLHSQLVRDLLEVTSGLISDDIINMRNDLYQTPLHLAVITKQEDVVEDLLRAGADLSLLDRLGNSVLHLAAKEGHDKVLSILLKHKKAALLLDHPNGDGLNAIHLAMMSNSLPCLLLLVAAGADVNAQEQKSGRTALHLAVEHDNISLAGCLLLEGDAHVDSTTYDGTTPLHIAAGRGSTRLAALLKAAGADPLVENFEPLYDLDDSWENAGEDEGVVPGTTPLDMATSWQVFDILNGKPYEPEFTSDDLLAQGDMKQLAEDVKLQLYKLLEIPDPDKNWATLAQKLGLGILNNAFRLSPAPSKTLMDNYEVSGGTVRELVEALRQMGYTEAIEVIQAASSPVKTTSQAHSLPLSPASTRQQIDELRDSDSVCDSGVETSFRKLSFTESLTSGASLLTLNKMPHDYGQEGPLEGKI

Clc1ccc(Cl)c(Cl)c1
active: [3] 50 µM | [13] 50 µM | [17] 50 µM
not listed: [18] | [19] | [20]
inactive: all other assays above

Oc1ccc2ccc3cccc4ccc1c2c34
active: [10] 8.53 µM
not listed: [13]
inactive: all other assays above
